We go through 13 molecules from PubChem BioAssay (NCI).

Among the test systems are NCI-H23 lung; NCI-H226 lung; NCI-H322M lung; HOP-62 NSCLC; NCI-H460 lung; HOP-92 NSCLC; NCI-H522 lung; A549/ATCC NSCLC; 786-0 renal; COLO 205 colon.
What all share (test): NCI-60 one-dose screen, 48 h (100 = growth as untreated, 0 = no growth, -100 = all killed)
Holding throughout (details): 10 µM unless noted

The panel holds about 83,000 compounds, 20% with a hit somewhere; the sample as a whole holds those more often.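 Treatment: one concentration, 48 hours, 96-well format. Scoring: percent growth, with anything below 10 considered active.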 Values without a mark were called inactive. Activity calls are given as the source filed them.

As to `CCOC(=O)[C@@H](C)C[C@H](Cc1ccccc1)NC(=O)c1csc([C@@H](C[C@H](C(C)C)N(C)C(=O)[C@@H](NC(=O)[C@H]2C[C@H](O[Si](C)(C)C(C)(C)C)CCN2C)C(C)C)OC(C)=O)n1`, the growth in the test on NCI-H23 lung is 17.6% [9.25 µM]; in the test with NCI-H226 lung, -39.2% [9.25 µM] (active); in the test with NCI-H322M lung, 25% [9.25 µM]; in the test with HOP-62 NSCLC it was 0.247% [9.25 µM] (active); with NCI-H460 lung, -23.9% [9.25 µM] (active); in the test on HOP-92 NSCLC, -9.53% [9.25 µM] (active). Also, the growth in the test on NCI-H522 lung was -46.7% [9.25 µM] (active); in the test on A549/ATCC NSCLC, 7.91% [9.25 µM] (active); with 786-0 renal, -5.36% [9.25 µM] (active); with COLO 205 colon, -72.6% [9.25 µM] (active).
Take `O=C(/C(=C\c1ccc([N+](=O)[O-])cc1)S(=O)Cc1ccc(Cl)cc1)c1ccc(Cl)cc1` (stereo not given): the growth with NCI-H23 lung was 84.5%; in the test with NCI-H226 lung, 92.9%; in the test with NCI-H322M lung it was 89.5%; in the test with HOP-62 NSCLC, 96.1%; in the test on NCI-H460 lung, 76.3%; in the test on HOP-92 NSCLC it was 83.6%. In addition, the growth was 37.5% with NCI-H522 lung, 93.8% in the test on A549/ATCC NSCLC, 32.1% with 786-0 renal and 74.7% in the test with COLO 205 colon.
`CC(=O)[C@@H]1CC[C@]2(CO)CC[C@]3(C)[C@H](CC[C@@H]4[C@@]5(C)CCCNC(C)(C)[C@@H]5CC[C@]43C)[C@@H]12`: the growth was 94.6% in the test on NCI-H23 lung; 107% in the test with NCI-H226 lung; 88.8% in the test on NCI-H322M lung; 111% in the test with HOP-62 NSCLC; 100% in the test on NCI-H460 lung; 88.7% in the test with HOP-92 NSCLC. Also, the growth in the test with NCI-H522 lung is 91.6%; with A549/ATCC NSCLC, 112%; in the test with 786-0 renal it was 93.6%; in the test with COLO 205 colon, 106%.
Turning to `NC(=NCCCOc1ccc(F)cc1)Nc1ccc(Cl)cc1`, the growth in the test on NCI-H23 lung was 46%; in the test with NCI-H226 lung, 65.7%; in the test with NCI-H322M lung it was 60.1%; with HOP-62 NSCLC, 46.6%; in the test on NCI-H460 lung it was 84.2%; in the test with HOP-92 NSCLC it was 60.7%. Also, the growth is 76.5% with NCI-H522 lung, 53% with A549/ATCC NSCLC, 71.4% in the test on 786-0 renal and -69.6% (active) in the test on COLO 205 colon.
Regarding `CCCCCCNC(=O)Oc1ccc(/C(=C(\C)c2ccccc2)c2ccc(OCCN3CCCCC3)cc2)cc1`, the growth with NCI-H23 lung is 68.7%; in the test with NCI-H226 lung it was 93.8%; with NCI-H322M lung it was 80.5%; in the test with HOP-62 NSCLC, 75.4%; with NCI-H460 lung it was 41%; with HOP-92 NSCLC, 64.1%. Further, the growth is 71.8% with NCI-H522 lung, 64.4% in the test with A549/ATCC NSCLC, 16.3% in the test with 786-0 renal and 5.73% (active) in the test with COLO 205 colon.
As to `CC1(C)c2[nH]c3ccccc3c2C[C@]2(C)[C@H]3C(=O)C=C4[C@@H]5C[C@@](C)(C(N)=O)CC[C@]5(C)CC[C@@]4(C)[C@]3(C)CC[C@@H]12`, the growth is 72.5% in the test on NCI-H23 lung; 73.2% with NCI-H226 lung; 66.4% in the test on NCI-H322M lung; 85.3% with HOP-62 NSCLC; 69.4% in the test with NCI-H460 lung; 55.4% in the test on HOP-92 NSCLC. The growth in the test on NCI-H522 lung is 68.7%; with A549/ATCC NSCLC, 65.8%; in the test with 786-0 renal, 75%; in the test on COLO 205 colon, 46.7%.
On to `CC(C)(C)c1cc(C=O)cc(C(C)(C)C)c1O`, for which the growth in the test with NCI-H23 lung was 112%; in the test with NCI-H226 lung, 97.8%; in the test on NCI-H322M lung it was 101%; in the test on HOP-62 NSCLC it was 106%; in the test with NCI-H460 lung, 111%; in the test on HOP-92 NSCLC, 79.5%. Further, the growth was 90.7% with NCI-H522 lung, 101% with A549/ATCC NSCLC, 107% in the test on 786-0 renal and 100% in the test with COLO 205 colon.
In the case of `COc1cc2nc(-c3ccc(C(F)(F)F)cc3)cc(OCCCN3CCCC3)c2cc1OC`, the growth in the test with NCI-H23 lung was 57.3%; in the test on NCI-H226 lung it was -8.25% (active); in the test with NCI-H322M lung, 62.8%; in the test on HOP-62 NSCLC, 63.6%; with NCI-H460 lung, 22%; in the test with HOP-92 NSCLC it was 23.2%. The growth is 28.5% in the test on NCI-H522 lung, 39.9% with A549/ATCC NSCLC, 48.4% in the test on 786-0 renal and 22.1% with COLO 205 colon.
Turning to `N/C(=N\C(N)=N\c1nc2ccccc2s1)c1cnccn1`, the growth with NCI-H23 lung is 19.8%; in the test with NCI-H226 lung, 22.5%; in the test with NCI-H322M lung, 25.1%; with HOP-62 NSCLC, 40.2%; in the test on NCI-H460 lung, 11.8%; with HOP-92 NSCLC it was 47%. Also, the growth is 22.4% with NCI-H522 lung, 21.1% in the test on A549/ATCC NSCLC, 23.4% in the test on 786-0 renal and 16.2% in the test with COLO 205 colon.
Consider `O=C(/C=C/c1ccc[nH]1)c1ccc(-n2ccc(C(F)(F)F)n2)c(F)c1`, for which the growth with NCI-H23 lung is 88.7%; with NCI-H226 lung it was 84%; with NCI-H322M lung, 85.1%; in the test with HOP-62 NSCLC, 103%; in the test on NCI-H460 lung, 100%; in the test with HOP-92 NSCLC, 92.4%. The growth in the test with NCI-H522 lung is 69.5%; in the test with A549/ATCC NSCLC it was 87.4%; in the test with 786-0 renal it was 91.8%; with COLO 205 colon it was 119%.
As to `C=C1C(=O)O[C@H]2[C@H]1CC/C(C(=O)NCCCCCNC(=O)/C1=C/CC[C@@]3(C)O[C@H]3[C@H]3OC(=O)C(=C)[C@@H]3CC1)=C\CC[C@@]1(C)O[C@@H]21`, the growth in the test on NCI-H23 lung was 97.6%; in the test on NCI-H226 lung it was 103%; with NCI-H322M lung it was 93.9%; with HOP-62 NSCLC, 98.8%; in the test with NCI-H460 lung, 109%; in the test on HOP-92 NSCLC, 105%. The growth in the test with NCI-H522 lung is 89.3%; with A549/ATCC NSCLC, 95.3%; with 786-0 renal, 101%; in the test on COLO 205 colon it was 102%.
On to `COc1cc2nc(-c3ccc(Cl)cc3)cc(OCCCN3CCCCC3)c2cc1OC`, for which the growth with NCI-H23 lung is 64.7%; with NCI-H226 lung, -9.93% (active); in the test with NCI-H322M lung, 63.1%; in the test with HOP-62 NSCLC, 54.7%; in the test on NCI-H460 lung, 25.6%; with HOP-92 NSCLC it was 34.2%. The growth in the test on NCI-H522 lung is 34%; in the test with A549/ATCC NSCLC, 36%; in the test on 786-0 renal it was 72.5%; in the test with COLO 205 colon, 16.1%.
Take `O=S(=O)(NCCCNc1nccc(-c2c(-c3cccc(F)c3)nc3sccn23)n1)c1cccc2ccccc12`: the growth in the test on NCI-H23 lung is 66.2%; in the test with NCI-H226 lung it was 36.8%; in the test on NCI-H322M lung, 81.6%; in the test on HOP-62 NSCLC it was 80.7%; with NCI-H460 lung, 19.8%; in the test with HOP-92 NSCLC, 94.6%. Besides, the growth in the test with NCI-H522 lung is 56.3%; in the test with A549/ATCC NSCLC it was 45.6%; in the test with 786-0 renal, 52.9%; with COLO 205 colon, 21.5%.
